Among the data in PubChem BioAssay (NCI) are growth values, retold here.

Compounds without any hit were thinned out: in the full panel of roughly 83,000, 20% have a hit.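 Values shown are percent growth following 48 h exposure of cells in 96-well plates to a single concentration of compound; below 10 was considered active.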 Calls of active or inactive are those of the source.

In the assay the test system is HL-60(TB) leukemia. The experiment in a line: NCI-60 one-dose screen, 48 h (100 = growth as untreated, 0 = no growth, -100 = all killed). The conditions noted are these: 10 µM unless noted.
`COc1ccc(-c2c[nH]c(C(=O)O)c2-c2cc(OC)c(OC)c(OC)c2)cc1`: the growth is -13.8% (active).

`C=C1C(=O)O[C@H]2[C@H]1CC/C(COC(=O)NCCc1ccc(Br)cc1)=C\CC[C@@]1(C)O[C@@H]21`: the growth was -14% (active).

As to `COC(=O)[C@H](Cc1cn(C)cn1)NC(=O)[C@H](CC(C)C)NC(=O)Nc1cc(C(F)(F)F)cc(C(F)(F)F)c1`, the growth was -72.6% [100 µM] (active).
